In the library only some 4.7% were active in any assay of this set; here they are far more common.
ALR inh: inhibitors of human ALR sulfhydryl oxidase, primary screen, biochemical, H2O2 detection, HRP-luminol luminescence, single point | FAD-linked sulfhydryl oxidase ALR (Homo sapiens), P55789 | purified ALR, DTT oxidation | inhibition, % (test concentration not listed) | 290,000 compounds, 3.8% hits | AID 485317, 2010;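 active = mean replicate inhibition above about 79%, with every replicate also reaching it, limit read from the data; inconclusive = only one of the two criteria met; inactive = mean below limit and not every replicate reaching it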
Target sequence (P55789 whole entry, looked up): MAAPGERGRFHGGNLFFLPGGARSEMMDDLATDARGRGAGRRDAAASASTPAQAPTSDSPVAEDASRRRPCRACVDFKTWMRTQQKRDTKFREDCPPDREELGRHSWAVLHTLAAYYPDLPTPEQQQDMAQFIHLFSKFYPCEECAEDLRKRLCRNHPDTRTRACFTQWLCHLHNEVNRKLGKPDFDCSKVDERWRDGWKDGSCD
eIF4H inh: human eIF4H binding inhibitors, primary screen, translation initiation inhibitor project, biochemical, uHTS, fluorescence polarization; eIF4H fluorescence polarization binding assay; 290,000 compounds, 0.94% hits; AID 2012, 2009; inhibition, % at 35 µM;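 also: calls also rest on retests at 20 µM and on dose response follow-up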
Efflux pump mplx: inhibitors of Candida efflux pumps in yeast, primary screen, S. cerevisiae, Nile Red, multiplex. S. cerevisiae Candida pump triplex. inhibition, % at 10 µM. 330,000 compounds, 0.44% hits;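 active = plate passing quality check with inhibition over a set limit, or well fluorescence over plate mean plus 4 SD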;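 also: Nile Red retained in pooled yeast measured as flow cytometry median fluorescence; 0% = buffer negative control and 100% = Enniatin B positive control; higher means more Nile Red kept so more efflux inhibition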
UBC9 SUMO inh: inhibitors of in vitro SUMOylation cascade, primary screen, biochemical, HTRF, uHTS | SUMO-conjugating enzyme UBC9 (Homo sapiens), P63279 | HTRF SUMOylation assay, SAE1/SAE2 + UBC9 | inhibition, % at 35 µM | 290,000 compounds, 0.36% hits; in the data active = inhibition above about 50%, passing the limit was not always enough; inconclusive = no clear call, values can overlap the other calls
Target sequence (P63279 whole entry, looked up): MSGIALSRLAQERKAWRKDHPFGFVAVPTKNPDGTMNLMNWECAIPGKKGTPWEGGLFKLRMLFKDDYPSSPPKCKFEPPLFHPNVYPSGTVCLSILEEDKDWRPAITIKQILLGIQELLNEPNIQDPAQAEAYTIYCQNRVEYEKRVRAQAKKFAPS
MLLE-PAM2 inh: inhibitors of PABP1 MLLE–PAM2 peptide binding, primary screen, biochemical, fluorescence polarization, FITC-PAM2, GST-MLLE; Polyadenylate-binding protein 1 (Homo sapiens), P11940; 360,000 compounds, 0.36% hits; inhibition, % at 20 µM; in the data active = inhibition above about 35%, passing the limit was not always enough;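 also: plate controls were DMSO wells with GST-MLLE for no effect and wells lacking GST-MLLE protein for full effect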
PABP polyA inh: PABP poly(A) RNA binding inhibitors, primary screen, biochemical, fluorescence polarization, uHTS. Polyadenylate-binding protein 1 (Homo sapiens), P11940. inhibition, % at 35 µM. 290,000 compounds, 1% hits. AID 2014, 2009;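 also: calls also rest on retests at 20 µM and on dose response follow-up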
* hit, by the source's call; ? = inconclusive; . = no result shown. Unless noted, no rule for the calls is given here.

SMILES | ALR inh | eIF4H inh | Efflux pump mplx | UBC9 SUMO inh | MLLE-PAM2 inh | PABP polyA inh
O=C(Nc1ccnc(-c2cccnc2)n1)c1ccccc1Cl | 3.1 | -11.4 | 0.2 | 31.5 | -2.9 | 2.3
COc1ccc(-c2nnc(NC(=O)c3ccc(S(=O)(=O)N4CCCc5ccccc54)cc3)o2)cc1 | 15.4 | 15.7 | 0.0 | -45.0 | -2.0 | 8.8
CSc1nc(N)nc2c1ncn2CC(=O)N[C@H](C)c1cccc2ccccc12 | . | . | 0.2 | . | 0.4 | .
C=C1CCN([C@H](C(=O)NCc2ccc(Cl)cc2)C(C)C)S(=O)(=O)c2ccccc21 | -8.3 | -6.1 | -0.2 | 0.4 | 8.3 | -17.1
COc1cccc2sc(Nc3nnc(-c4ccccc4Cl)o3)nc12 | 86.3* | 7.3 | 0.9 | -115.9 | -4.1 | 12.2
N#Cc1c(N)c(C(=O)c2ccccc2)n2c1CCC2 | 92.2* | -8.4 | 0.2 | -13.4 | 3.6 | -1.0
CN(/N=C/c1ccc2c(c1)OCO2)c1ccccc1 | 85.1* | -3.8 | 0.2 | -0.7 | -6.7 | 4.6
CN1CCn2cnc(C(=O)N3CCN(c4ccccc4)CC3)c2C1=O | . | . | . | . | -3.3 | .
CCN(CC)c1ccc(NC(=O)c2cccnc2)c(C)c1 | 95.8* | 2.0 | 0.4 | -15.5 | 6.0 | 1.5
O=C1CCC(c2ccc(-n3ccnc3)cc2)=NN1 | 5.8 | . | 0.0 | . | 4.1 | .
FC(F)(F)c1nc2nc(Cl)c(Cl)nc2n1CCCN1CCOCC1 | . | . | . | . | 26.3 | .
Cc1ccc(-n2c(-c3ccco3)nc3nc4ccccc4nc32)cc1F | 41.5 | 72.0 | 0.0 | 22.8 | -34.0 | -8.2
COc1ccc2[nH]cc(CCNC(=O)Cn3cc(C)c(=O)[nH]c3=O)c2c1 | . | . | . | . | 10.7 | .
CCN(CC(=O)N1CCCC1)S(=O)(=O)c1ccccc1 | -0.6 | 71.8* | 0.0 | 8.6 | 2.3 | 61.5*
CCn1c(C)nc2cc(C(=O)NNC(=S)Nc3ccc(C)cc3)ccc21 | 85.6* | 0.1 | -0.3 | 23.2 | 16.1 | -2.5
Cc1cc(N2CCOCC2)nc2ccc(Cl)cc12 | -5.9 | -1.9 | -0.3 | 2.7 | -0.9 | 1.3
Cc1ccc2nc(NC(=O)COC(=O)c3cccnc3)sc2c1 | -8.1 | . | 0.7 | . | 13.3 | .
Cc1oc(-c2ccccc2F)nc1CS(=O)CC(=O)NCc1ccccn1 (stereo unspecified) | 99.2* | -4.2 | 0.1 | 11.2 | 16.5 | 1.6
O=C(c1ccc2ncsc2c1)N1CCN(c2ccc(O)cc2)CC1 | 98.9* | -5.0 | -0.1 | 11.1 | 20.8 | 0.4
O=C(O)/C=C\C(=O)Nc1ccc(N2CCN(c3ccc(Cl)c(Cl)c3)CC2)cc1 | 15.9 | 26.1 | -0.1 | 12.3 | 9.3 | 16.5
CC(C)c1nnc(NC(=O)C2CCN(C(=O)Nc3ccccc3)CC2)s1 | -1.2 | -0.3 | -0.2 | -5.2 | -8.0 | 3.9
CCN(CC)S(=O)(=O)c1ccc(C(=O)Nc2ccc3c(c2)OCO3)cc1 | -12.3 | -9.3 | 0.0 | 21.5 | -0.1 | -4.5
O=C(CSc1n[nH]c(-c2cc(Cl)ccc2Cl)n1)NCCN1C(=O)CSC1=O | -2.9 | 3.9 | 0.0 | -3.3 | -8.9 | -4.2
O=C(NNS(=O)(=O)c1ccc(Cl)cc1)c1cc(-c2ccccc2)nc2ccccc12 | 6.4 | -1.5 | 0.2 | -13.1 | 10.3 | 23.6
c1ccc(-c2cc3c(N4CCCC4)ncnc3s2)cc1 | 0.6 | 4.5 | -0.1 | 0.1 | -1.7 | 2.1
SMILES | ALR inh | eIF4H inh | Efflux pump mplx | UBC9 SUMO inh | MLLE-PAM2 inh | PABP polyA inh
N#Cc1ccc(-c2cccnc2)nc1SCC(=O)Nc1sc2c(c1C#N)CCC2 | -3.6 | 2.0 | 0.3 | 10.7 | -20.4 | -7.7
COc1cccc(Nc2ccc(C(=O)O)cc2N)c1 | 99.5* | -4.1 | -0.1 | 8.2 | 8.1 | 6.2
OCCN1CCN(c2nc(NCc3ccco3)c3ccccc3n2)CC1 | -1.1 | -5.0 | 0.1 | 7.1 | 2.2 | -3.9
CCOC(=O)c1nc2sc3c(c2c(=O)[nH]1)CCCC3 | -4.7 | ? | -0.1 | 14.3 | -5.8 | 5.5*
Cc1cc(OC(=O)c2ccc(Cl)cc2Cl)c([N+](=O)[O-])c(=O)[nH]1 | -6.4 | 4.4 | -0.1 | 5.4 | -5.2 | -2.6
O=c1c(-c2cc3ccccc3o2)[n+]([O-])c2ccccc2n1OCc1ccccn1 | 6.2 | 84.8 | 0.0 | 29.2 | 2.3 | 61.1*
COc1ccc([C@@H]2[C@@H]3C(=O)N(C(C)(C)C)C(=O)[C@@H]3[C@]3(Cc4ccc(Cl)cc4)C(=O)N(c4cccc(F)c4)C(=O)N23)cc1 | -8.5 | . | 0.0 | . | 8.8 | .
O=C(CSc1nc(=O)n2cc(Cl)ccc2n1)Nc1ccc2c(c1)OCCO2 | 99.0* | . | -0.1 | . | -30.2 | .
O=C(O)CSCC(=O)Nc1ccc(-c2nc3ccccc3s2)cc1 | 98.8* | 23.5 | 0.0 | 12.0 | 28.9 | 16.9
CN(C(=O)c1cccc(NC(=O)Cc2cccc(NC(=O)C3CCCN(C(=O)c4ccccc4)C3)c2)c1)C1CCC1 (stereo unspecified) | . | . | . | . | -2.9 | .
CCCC(=O)N1CCCC1(C)C(=O)Nc1ccc2cn[nH]c2c1 (stereo unspecified) | . | . | . | . | -0.5 | .
O=[N+]([O-])c1ccccc1/C=N/n1c(C(F)(F)F)n[nH]c1=S | 94.9* | -15.2 | -0.2 | 7.9 | -61.9 | -2.8
COc1ccc(C(=O)NC(=S)Nc2cccnc2)cc1[N+](=O)[O-] | 15.1 | 46.5 | -0.2 | -0.6 | 34.6 | 74.6
O=C(N/N=C\c1cccc(Cl)c1)c1ccc(Cn2cccn2)o1 | 87.5* | -5.9 | 0.0 | 7.3 | -0.7 | 2.4
O=C(O)c1ccccc1NC(c1ccccc1)c1ccc(Cl)cc1 (stereo unspecified) | 90.6* | 2.7 | -0.3 | 35.9 | 1.2 | 9.3
CC(C)NC(=O)c1ccc(CSCc2ccccc2Cl)o1 | 99.1* | -7.4 | -0.1 | -2.7 | 8.8 | 1.3
Cc1cc(/C([O-])=C(/C(=S)Nc2ccccc2)[n+]2ccccc2)c(C)n1-c1ccccc1 | 3.4 | 60.8* | 0.1 | 10.7 | -21.5 | 63.4*
O=[N+]([O-])c1ccc(-c2c[nH]c(=S)[nH]2)cc1 | 98.1* | 4.1 | -0.1 | -2.3 | 10.0 | -1.8
O=C(NCC1CCCO1)C(=O)NCC(c1ccco1)N1CCN(c2ccc(F)cc2)CC1 (stereo unspecified) | 59.1 | 8.1 | 1.9 | -8.7 | 0.8 | -2.1
COc1ccc(C)cc1NC(=O)C1CCCCN1S(=O)(=O)c1ccccc1 (stereo unspecified) | . | . | 0.1 | . | -5.6 | .
C/C(=N\Nc1ccccn1)c1ccc2c(c1)OCO2 | 3.9 | 1.1 | 0.0 | 5.6 | 6.4 | -0.1
O=C(NCC(c1cccnc1)N1CCN(c2ccc(F)cc2)CC1)c1ccco1 (stereo unspecified) | 92.4* | -4.4 | -0.2 | -4.0 | -8.6 | 2.0

From PubChem
